Reference: PubChem BioAssay (NCATS)
Where “and” joins values, the source holds several entries; their conditions need not be identical. Identical values can stand only once. Inconclusive results are not listed.

Assay: qHTS Assay for Lipid Storage Modulators (AID 1519)
Details: Drosophila S3 cells, BODIPY lipid droplet/cell ratio, laser cytometry; measured here: cell count channel max response; cells loaded with oleic acid
Method in brief: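 Cells seeded at 5,000 per well were treated with compounds over a concentration series and loaded with oleic acid (400 uM, as added). Lipid droplet fluorescence (488 nm excitation, 500-530 nm channel) was read by laser-scanning cytometry and normalized to 20 uM Triacsin C.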

| SMILES | max response |
| --- | --- |
| S=C(S)OC1CC2CC1C1CCCC21 (stereo not drawn) | -18.8% |
| N[C@@H](CC(=O)O)C(=O)O | -7.93% and 52.8% |
| CC(C(=O)O)c1ccc(C(=O)c2cccs2)cc1 (stereo not drawn) | 8.76% |
| Oc1ccccc1O | -20.2% |
| CCCCCCCC/C=C\CCCCCCCC(=O)NCCO | 18.9% |
| CCN1/C(=C/C(C)=O)Sc2ccc(OC)cc21 | -21.8% |
| S=c1[nH]c2ccccc2s1 | 14.4% |
| O=c1[nH]c2ccccc2n1CCCN1CCN(C(c2ccccc2)c2ccccc2)CC1 | 44.5% |
| CCCCCCCCCCCCCCCCCC(=O)NCC(COP(=O)([O-])OCC[N+](C)(C)C)OCC (stereo not drawn) | 15.1% |
| O=c1[nH]c2cc(Cl)c(Cl)cc2[nH]c1=O | -49.2% |
| COc1cc(OC)c(/C=C2/C(=O)Nc3ccccc32)c(OC)c1 | 30.4% |
| Nc1ccc(O)c(C(=O)O)c1 | -4.23% |
| CC(C)NC[C@H](O)COc1cccc2[nH]ccc12 | -1.16% |
| CCCCCCCCCCCCCCCC(=O)OC(CC(=O)O)C[N+](C)(C)C (stereo not drawn) | 29% |
| O=C1NC(O)=NC1(c1ccccc1)c1ccccc1 | -13.9% |
| CCCSc1ccc2nc(NC(=O)OC)[nH]c2c1 | -8.08% and -12.8% |
| N[C@H](CCCP(=O)(O)O)C(=O)O | -9.86% and -13.3% |
| O=C(c1cc(O)c(O)c([N+](=O)[O-])c1)c1ccccc1F | -12% |
| CN(C)c1ccc(/C=C2\C(=O)Nc3ccccc32)cc1 | -28.2% |
| O=C(/C=C/c1ccc(O)c(O)c1)OCCc1ccccc1 | -15.3% and -76.7% |
| O=C1CN(/N=C/c2ccc([N+](=O)[O-])o2)C(=O)N1 | 3.43% |
| O=S(=O)(c1cccc2c(I)cccc12)N1CCCNCC1 | -8.25% |
| CCCN(CC1CC1)c1nc(C)nc(Nc2c(Cl)cc(Cl)cc2Cl)c1Cl | -15.8% |
